Drawing on the antibiotic and cytotoxicity screens of Wong et al. (2023), this text covers cytotoxicity call for 55 compounds.

Screen size: about 39,000 compounds; about 3,300 (8.5%) were called active. Only a selection was taken, and actives are over-represented in it overall.

The test system of this assay is HepG2. As to the kind of experiment: cytotoxicity call (relative viability < 0.9). The settings on record: 10 µM.
For the compound `CNC(=O)C[C@H]1CC[C@H]2[C@@H](COC[C@@H](O)CN2C(=O)c2ccc3c(c2)OCO3)O1`, the cytotoxicity call was “inactive”.

`CC(C)CC#Cc1ccc2c(c1)O[C@@H](CN(C)C(=O)Cc1ccncc1)[C@H](C)CN([C@H](C)CO)S2(=O)=O`: the cytotoxicity call is “inactive”.

Regarding `COCCOC(=O)N1C(=O)[C@@]2(c3cc(C#CC4=CCCCC4)ccc31)[C@H](C(=O)N1CCN(c3ncccn3)CC1)[C@H]1C(=O)O[C@H](c3ccccc3)[C@H](c3ccccc3)N1[C@@H]2c1ccc(O)cc1`, the cytotoxicity call was “inactive”.

Regarding `Cc1noc(C)c1S(=O)(=O)Nc1ccc2c(c1)C(=O)N([C@@H](C)CO)C[C@H](C)[C@H](CN(C)Cc1ccc3c(c1)OCO3)O2`, the cytotoxicity call was “inactive”.

For the compound `C[C@@H]1CN([C@@H](C)CO)C(=O)c2cc(NC(=O)Nc3cccc4ccccc34)ccc2O[C@@H]1CN(C)Cc1ccc2c(c1)OCO2`, the cytotoxicity call was “active”.

For the compound `O=c1c(-c2ccc(O)cc2)coc2cc(O[C@@H]3O[C@H](CO)[C@@H](O)[C@H](O)[C@H]3O)ccc12`, the cytotoxicity call is “inactive”.

Take `C=CCC[C@H](Cc1ccc(F)cc1)C(=O)OC[C@H](Cc1c[nH]c2ccccc12)NC(=O)[C@@H](CC=C)CC(=O)N(CCO)Cc1ccccc1`: the cytotoxicity call is “active”.

With `CN(C)CCN1C(=O)CO[C@H]2CN(C(=O)NCc3cccnc3)C[C@@H]21`, the cytotoxicity call was “inactive”.

On to `CC[C@H](C)C[C@H](C)CCCCCCCCC(=O)N[C@H]1C[C@@H](O)[C@@H](NCCN)NC(=O)[C@@H]2[C@@H](O)CCN2C(=O)[C@H]([C@H](O)CCN)NC(=O)[C@H]([C@H](O)[C@@H](O)c2ccc(O)cc2)NC(=O)[C@@H]2C[C@@H](O)CN2C(=O)[C@H]([C@@H](C)O)NC1=O`, for which the cytotoxicity call is “inactive”.

Take `C[C@@H]1CN([C@@H](C)CO)C(=O)c2cccc(NC(=O)Nc3ccccc3)c2O[C@@H]1CN(C)S(=O)(=O)c1cn(C)cn1`: the cytotoxicity call is “inactive”.

Take `COC(=O)c1c2oc(c1C(=O)OC)C(=O)N[C@@H](Cc1ccccc1)Cn1cc(nn1)[C@H](Cc1ccccc1)NC(=O)N[C@@H](CO)CC2`: the cytotoxicity call was “inactive”.

Consider `C[C@@H]1CCCCO[C@@H](CN(C)CC2CC2)[C@@H](C)CN([C@H](C)CO)C(=O)c2cc(NC(=O)Nc3cccc4ccccc34)ccc2O1`, for which the cytotoxicity call was “inactive”.

`COCC(=O)N1CC(=O)N2[C@H](CO)[C@@H](c3ccc(C#Cc4cccnc4)cc3)[C@H]2C1`: the cytotoxicity call was “inactive”.

As for `O=C(O)Cn1nnc(-c2ccccc2)n1`, the cytotoxicity call is “inactive”.

As for `C[C@@H]1CN([C@@H](C)CO)C(=O)c2cccc(NC(=O)c3ccc(-c4nccs4)cc3)c2O[C@@H]1CN(C)Cc1ccc(C(=O)Nc2ccccc2N)cc1`, the cytotoxicity call is “active”.

As to `Cc1noc(C)c1NC(=O)Nc1ccc2c(c1)C(=O)N([C@H](C)CO)C[C@H](C)[C@H](CN(C)CC1CCCCC1)OCCCC[C@H](C)O2`, the cytotoxicity call is “inactive”.

Regarding `CC1=CC(C)(C)N(C(=O)Nc2ccc(C)cc2)c2ccccc21`, the cytotoxicity call was “inactive”.

Consider `C[C@H](CO)N1C[C@H](C)[C@H](CN(C)C(=O)Nc2cccc3ccccc23)OCCCC[C@H](C)Oc2ccc(NS(=O)(=O)c3cn(C)cn3)cc2C1=O`, for which the cytotoxicity call was “inactive”.

For `C[C@@H]1CCCCO[C@H](CN(C)C(=O)NC2CCCCC2)[C@H](C)CN([C@@H](C)CO)C(=O)c2cc(NC(=O)c3ccncc3)ccc2O1`, the cytotoxicity call was “inactive”.

Consider `Cc1noc(C)c1S(=O)(=O)Nc1ccc2c(c1)C(=O)N([C@@H](C)CO)C[C@@H](C)[C@@H](CN(C)Cc1ccc(Oc3ccccc3)cc1)O2`, for which the cytotoxicity call is “inactive”.

For the compound `C[C@@H]1CN([C@@H](C)CO)S(=O)(=O)c2ccc(-c3ccc(C(=O)N(C)C)cc3)cc2O[C@H]1CN(C)C(=O)C1CCOCC1`, the cytotoxicity call was “inactive”.

With `CCCNc1nc(Nc2ccc(C#N)cc2)ncc1C#CCCCNC(=O)[C@H](C)N(C)C(=O)/C=C/CN(C)C`, the cytotoxicity call is “active”.

For the compound `C[C@@H]1CN([C@@H](C)CO)C(=O)c2cc(NC(=O)c3ccncc3)ccc2O[C@@H]1CN(C)Cc1ccc(Oc2ccccc2)cc1`, the cytotoxicity call is “inactive”.

As for `COc1ccc(NC(=O)Nc2ccc3c(c2)C(=O)N([C@H](C)CO)C[C@H](C)[C@H](CN(C)S(=O)(=O)c2ccc(Cl)cc2)OCCCC[C@@H](C)O3)cc1`, the cytotoxicity call was “inactive”.

As for `CCn1c(=S)ccc2ccccc21`, the cytotoxicity call is “inactive”.

Turning to `C[C@H](CO)N1C[C@H](C)[C@@H](CN(C)S(=O)(=O)c2ccc(F)cc2)Oc2cc(C#Cc3ccc(F)cc3)ccc2S1(=O)=O`, the cytotoxicity call is “inactive”.

With `CC1(C)CC(NC(=O)c2ccc(Cl)c(S(=O)(=O)N(Cc3ccccc3)c3ccccc3)c2)CC(C)(C)N1`, the cytotoxicity call is “active”.

Take `CC(=O)N(C)C[C@H]1Oc2ncc(C#C[C@@H](C)O)cc2C(=O)N([C@H](C)CO)C[C@H]1C`: the cytotoxicity call is “inactive”.

With `C[C@H](CO)N1C[C@H](C)[C@H](CN(C)S(=O)(=O)c2ccccc2)Oc2c(NC(=O)c3cnccn3)cccc2C1=O`, the cytotoxicity call was “inactive”.

As for `COc1ccc(S(=O)(=O)Nc2ccc3c(c2)C(=O)N([C@@H](C)CO)C[C@@H](C)[C@@H](CN(C)Cc2ccc(Cl)c(Cl)c2)OCCCC[C@@H](C)O3)cc1`, the cytotoxicity call is “active”.

For the compound `C[C@H](CO)N1C[C@H](C)[C@@H](CN(C)S(=O)(=O)c2ccc(F)cc2)Oc2ccc(NC(=O)Cn3cnnn3)cc2C1=O`, the cytotoxicity call was “inactive”.

With `C[C@@H]1CN([C@@H](C)CO)C(=O)Cc2cc(NC(=O)Nc3ccc(C(F)(F)F)cc3)ccc2O[C@@H]1CN(C)C(=O)Nc1ccc2c(c1)OCO2`, the cytotoxicity call was “active”.

Regarding `C[C@@H]1CCCCO[C@H](CN(C)C(=O)Nc2cccc3ccccc23)[C@@H](C)CN([C@H](C)CO)C(=O)c2cc(N(C)C)ccc2O1`, the cytotoxicity call is “inactive”.

As to `C[C@@H]1CN([C@@H](C)CO)C(=O)c2cccc(NC(=O)Nc3ccc(C(F)(F)F)cc3)c2O[C@H]1CN(C)C(=O)Nc1ccc(C(F)(F)F)cc1`, the cytotoxicity call was “inactive”.

For the compound `C[C@H](CO)N1C[C@H](C)[C@@H](CN(C)Cc2ccc(C(F)(F)F)cc2)OCCCC[C@H](C)Oc2ccc(NC(=O)Nc3ccccc3)cc2C1=O`, the cytotoxicity call was “active”.

For `CC(C)CC#Cc1ccc2c(c1)O[C@H](CN(C)S(=O)(=O)c1cccc(F)c1)[C@H](C)CN([C@@H](C)CO)S2(=O)=O`, the cytotoxicity call was “active”.

On to `Cc1ccc(S(=O)(=O)N(C)C[C@@H]2Oc3ccc(NC(=O)Nc4ccc(C(F)(F)F)cc4)cc3C(=O)N([C@@H](C)CO)C[C@H]2C)cc1`, for which the cytotoxicity call was “active”.

As to `C[C@H]1CN([C@@H](C)CO)C(=O)Cc2cc(NC(=O)Cn3cnnn3)ccc2O[C@H]1CN(C)C(=O)Nc1ccc(C(F)(F)F)cc1`, the cytotoxicity call was “inactive”.

As for `C[C@@H]1CN([C@H](C)CO)C(=O)c2cc(NS(=O)(=O)c3ccc(Cl)cc3)ccc2O[C@H]1CN(C)Cc1ccc(Oc2ccccc2)cc1`, the cytotoxicity call is “active”.

With `COc1ccc(S(=O)(=O)Nc2ccc3c(c2)C(=O)N([C@H](C)CO)C[C@@H](C)[C@H](CN(C)Cc2ccccc2)OCCCC[C@@H](C)O3)cc1`, the cytotoxicity call was “inactive”.

`O=C1C(=Cc2cccs2)CCCC1=Cc1cccs1`: the cytotoxicity call is “inactive”.

Consider `C[C@H](CO)N1C[C@H](C)[C@@H](CN(C)S(C)(=O)=O)Oc2c(NC(=O)CCCCCC(=O)Nc3ccccc3N)cccc2C1=O`, for which the cytotoxicity call is “inactive”.

On to `COc1ccc2c3c([nH]c2c1)[C@H](CO)N(C[C@]13CCN(CC1)CC1CCCC1)S(=O)(=O)c1cn(cn1)C`, for which the cytotoxicity call is “inactive”.

`C[C@H](CO)N1C[C@H](C)[C@H](CN(C)Cc2ccc(C(F)(F)F)cc2)Oc2ccc(NC(=O)Nc3cccc4ccccc34)cc2CC1=O`: the cytotoxicity call is “inactive”.

Turning to `Cc1ccc(S(=O)(=O)Nc2ccc3c(c2)C(=O)N([C@H](C)CO)C[C@@H](C)[C@H](CN(C)C(=O)NC2CCCCC2)OCCCC[C@@H](C)O3)cc1`, the cytotoxicity call was “inactive”.

As to `C[C@H](CO)N1C[C@H](C)[C@@H](CN(C)C(=O)NC2CCCCC2)OCCCC[C@H](C)Oc2ccc(NC(=O)Nc3ccc(C(F)(F)F)cc3)cc2C1=O`, the cytotoxicity call was “inactive”.

`C[C@H]1CN([C@@H](C)CO)C(=O)Cc2cc(NC(=O)Cn3cnnn3)ccc2O[C@H]1CN(C)Cc1ccc(C(=O)Nc2ccccc2N)cc1`: the cytotoxicity call is “inactive”.

With `Cc1ccc(S(=O)(=O)N(C)C[C@@H]2OCCCC[C@H](C)Oc3ccc(NC(=O)NC4CCCCC4)cc3C(=O)N([C@@H](C)CO)C[C@H]2C)cc1`, the cytotoxicity call is “active”.

With `C[C@H](CO)N1C[C@H](C)[C@H](CN(C)S(C)(=O)=O)Oc2cc(-c3ccc(F)cc3)ccc2S1(=O)=O`, the cytotoxicity call was “inactive”.

As to `C[C@@H]1CCCCO[C@@H](CN(C)CC2CCCCC2)[C@H](C)CN([C@@H](C)CO)C(=O)c2cc(NS(=O)(=O)c3ccc(Cl)cc3)ccc2O1`, the cytotoxicity call is “inactive”.

As to `Cc1ccc(S(=O)(=O)N(C)C[C@H]2Oc3ccc(NC(=O)NC(C)C)cc3CC(=O)N([C@H](C)CO)C[C@@H]2C)cc1`, the cytotoxicity call is “inactive”.

As for `O=C(C[C@H]1C=C[C@@H](NS(=O)(=O)c2ccccc2F)[C@H](CO)O1)NCCCN1CCOCC1`, the cytotoxicity call was “inactive”.

As to `O=C(N/N=C/[C@H](O)[C@@H](O)[C@H](O)[C@H](O)CO)c1ccccn1`, the cytotoxicity call was “inactive”.

On to `CC1=C(C)C(=O)C(CCCCCCCCCC[P+](c2ccccc2)(c2ccccc2)c2ccccc2)=CC1=O`, for which the cytotoxicity call was “active”.

Take `C[C@@H]1CCCCO[C@@H](CN(C)C(=O)Nc2ccccc2)[C@@H](C)CN([C@H](C)CO)C(=O)c2cc(NS(=O)(=O)c3cccs3)ccc2O1`: the cytotoxicity call was “inactive”.
